# Assay outcomes deposited in PubChem by National Center for Advancing Translational Sciences (NCATS).
# TDP1 block: blocks human tyrosyl-DNA phosphodiesterase 1; recombinant TDP1, AlphaScreen DNA substrate cleavage; Q9NUW8; AID 485290; Potency, µM (series often up to 130 µM), usual class: inhibitors; 350,000 tested, 0.28% active; note: nearly all actives have a fitted effect of over 40% in size
# Target sequence (Q9NUW8 whole entry, looked up): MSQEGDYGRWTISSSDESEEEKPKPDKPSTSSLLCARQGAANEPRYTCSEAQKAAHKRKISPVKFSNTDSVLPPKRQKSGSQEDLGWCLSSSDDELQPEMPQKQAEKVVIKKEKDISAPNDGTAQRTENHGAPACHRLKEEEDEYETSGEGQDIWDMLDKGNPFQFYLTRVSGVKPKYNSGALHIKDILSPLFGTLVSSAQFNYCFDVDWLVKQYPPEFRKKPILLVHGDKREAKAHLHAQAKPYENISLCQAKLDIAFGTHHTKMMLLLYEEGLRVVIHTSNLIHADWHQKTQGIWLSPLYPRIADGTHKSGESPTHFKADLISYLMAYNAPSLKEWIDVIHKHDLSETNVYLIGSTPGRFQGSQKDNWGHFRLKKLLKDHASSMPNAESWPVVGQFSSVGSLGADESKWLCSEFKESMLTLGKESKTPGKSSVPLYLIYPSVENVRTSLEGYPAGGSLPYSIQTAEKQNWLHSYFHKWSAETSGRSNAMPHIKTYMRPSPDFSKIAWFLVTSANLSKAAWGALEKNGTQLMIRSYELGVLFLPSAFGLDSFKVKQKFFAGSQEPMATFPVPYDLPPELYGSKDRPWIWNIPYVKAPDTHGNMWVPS
#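 Signal: AlphaScreen proximity between streptavidin donor and anti-FITC acceptor beads on intact substrate. Reaction: Tdp1 1 nM, substrate 15 nM final, 5 min RT after 15 min compound preincubation.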
# BAZ2B inh: BAZ2B (human) inhibition; Potency, µM (highest dose often 114 µM), most hits filed as inhibitors; AID 504333; 360,000 tested, 4.4% active; Q9UIF8; AlphaScreen BAZ2B-H3K14Ac peptide displacement; note: nearly all actives have a fitted effect of over 60% in size
#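 BAZ2B (50 nM) with biotin-H3(5-23)K14Ac peptide (50 nM) in PBS pH 7.4, 0.01% Tween-20, preformed 30 min, then compound 30 min at room temperature; top concentration 110uM. AlphaScreen streptavidin donor/nickel chelate acceptor beads (10 ug/mL final), 20 min dark, signal read.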
# JMJD2A Tudor: JMJD2A Tudor domain (human) inhibition | AlphaScreen JMJD2A-Tudor / H3K4me3 peptide binding | Potency, µM (top dose mostly 114 µM), usual class: inhibitors | 390,000 tested, 4.4% active | AID 504339; note: nearly all actives have a fitted effect of over 50% in size
# Sfp PPTase inh: Sfp phosphopantetheinyl transferase inhibition | Potency, µM, usual class: inhibitors | 310,000 tested, 3.5% active | Q9F4F7 | Biochemical Sfp PPTase activity, qHTS;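 note: the enzyme is Sfp with the accession as filed and its product quenches rhodamine fluorescence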
#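 Sfp 15 nM + cpd, 15 min RT; start w/ rhodamine-CoA 5 uM, BHQ-2-YbbR 12.5 uM (final); 50 mM Hepes pH 7.6, 10 mM MgCl2, 0.01% NP-40, 0.01% BSA; read 525/598 nm at 0 and 30 min.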
# HP1b binding inh: blocks HP1-beta chromodomain binding to methylated histone tails; P83916; AlphaScreen HP1-beta / biotin-H3K9me3 peptide binding; 390,000 tested, 0.56% active; Potency, µM (doses to about 114 µM), most hits filed as inhibitors; note: nearly all actives have a fitted effect of over 70% in size
#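 Compound inhibition of the preformed complex between 50 nM HP1-beta and 50 nM biotinylated H3K9me3 peptide was read by AlphaScreen. Buffer was PBS pH 7.4 with 0.01% Tween-20. Incubations ran 30 min at room temperature, with 10 ug/mL donor/acceptor beads.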
# G9a block: blocks human histone lysine methyltransferase G9a; G9a H3K9 monomethylation, AlphaScreen, 2 h; Potency, µM (doses to about 102 µM), hits mostly inhibitors; 350,000 tested, 8.8% active; note: nearly all actives have a fitted effect of over 75% in size
#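 Enzyme 20 nM + cpd, 15 min RT; add b-H3K9 pep 500 nM / SAM 20 uM; 2 h RT; anti-H3K9me1 Ab 0.5 ug/mL + SA donor / anti-rabbit acceptor beads 20 ug/mL each, 10 min; AlphaScreen read.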
# Numbers stand for hits; - = inactive; ? = inconclusive; . = no result shown; ! = a repeat was not active; [ ] = remark or other dose. Compounds with a hit are over-represented: about 12% of the library has one in this group of screens. Calls come from the whole dose curve; as a rule, active = well fitted curve in the direction sought with a large enough effect; inconclusive = small, poorly fitted or top-dose-only effect, or another doubt; inactive = no such curve, though single readings can be large; an effect the other way counts as inactive or inconclusive.
SMILES,TDP1 block,BAZ2B inh,JMJD2A Tudor,Sfp PPTase inh,HP1b binding inh,G9a block
COc1ccc(C(=O)/C=C/NCc2ccc(F)cc2)cc1OC,-,-,-,-,-,50.1µM
COC(=O)N1C(/C=C/c2ccc3c(c2)OCO3)=Cc2ccccc2C1CC(C)=O (stereo unspecified),-[21 µM],.,.,-,.,.
N#Cc1ccsc1NC(=O)CCS(=O)(=O)c1ccccc1,-,-,-,-,-,45µM
COc1ccc(N2CCN(c3oc(Cc4ccccc4)nc3C#N)CC2)cc1,-,8.91µM,20µM,-,-,?
NC(=O)CSc1nnc2ccc(-c3ccc(Cl)cc3)nn12,-,89.1µM,-,-,-,50.1µM
CCOc1ccc(NC(=O)CN(C)C(=O)C2CSC3(C)CCC(=O)N23)cc1OCC (stereo unspecified),-,-,-,.,-,-
CCOC(=O)Cn1nnnc1CN(Cc1ccc(OC)cc1)Cc1cc2cc(C)cc(C)c2[nH]c1=O,-,-,-,35µM,-,22µM
Oc1cccc(N2Cc3ccccc3C2)c1,.,-,?,-,-,-[2.33 µM]
CCOC(=O)c1[nH]c(C)c(C(=O)OCC)c1C,-,-,-,-,-,-
COc1ccc(NC(=O)C(C)n2nnc3sc(-c4ccccc4)cc3c2=O)cc1Cl (stereo unspecified),-,-,79µM,.,?,2.8µM
CCOc1ccc(NC(=O)N(C(C)C)C2CCN(C(C)=O)CC2)cc1,-,-,-,.,-,-
Cc1ccc(C)c(Cn2c(-c3cccs3)nc3ccccc32)c1,-,-,-,.,-,-
Oc1ccccc1N=Nc1ccccc1O,-,.,32µM,-,-,16µM
O=C1c2ccccc2CCC1CNCCc1ccc(O)cc1 (stereo unspecified),-,.,.,56.2µM,.,7.94µM
O=C(Cc1ccccc1Cl)NC1(O)C(=O)c2ccccc2C1=O,-,-,-,-,-,56µM
O=C(N/N=C/c1cc2ccccc2[nH]1)c1ccccc1Cl,.,-,-,-,-,-[12.7 µM]
COc1ccc(COC(=O)c2cccc(S(=O)(=O)N3CCCC3)c2)cc1F,-,-,-,-,-,-
Cc1n(-c2ccccc2)c2ccc(Cl)cc2[n+]1CCO,-,-,?,-,-,8.9µM
C=CCOc1ccc(C2NC(=S)NC(C)=C2C(=O)c2ccccc2)cc1OC (stereo unspecified),-,-,-,-,-,40µM
CCn1c(CNC(=O)c2ccccc2F)nnc1SCc1nc2ccccc2c(=O)[nH]1,-,-,.,-,.,-
Cc1ccc(NC2=C(NCCO)C(=O)c3ccccc3C2=O)cc1,-,14µM,50µM,-,?,11µM
CCOc1ccc(CNC(=O)Cn2nc(C)c3nn(-c4ccc(Cl)cc4)c(C)c3c2=O)cc1,-,-,-,.,-,-
Cc1ccc(CNC(=O)CSc2c(C(C)C)cnc3c2c(=O)n(C)c(=O)n3C)cc1,-,-,-,.,-,-
Cc1nc2nc(CNC(=O)c3cccc(F)c3)nn2c(C)c1CCC(=O)Nc1ccc(F)cc1,-,-,-,.,-,-
COc1cccc(C=NNC(=O)c2ccncc2)c1O,.,.,56µM,.,-,.
SMILES,TDP1 block,BAZ2B inh,JMJD2A Tudor,Sfp PPTase inh,HP1b binding inh,G9a block
CC1CC(=O)N(CC(=O)Nc2ccc(F)cc2F)c2ccccc2S1 (stereo unspecified),-,-,-,.,-,-
Cc1ccc(C)c(NC(=O)CCN2CCCC(C)C2)c1 (stereo unspecified),-,-,-,-,-,.
CC(C)(C)c1nn(-c2ccccc2)c2[nH]c(=O)c(C=O)cc12,-,-,-,-,-,?
O=C(Cn1cnc2ccccc2c1=O)Nc1nnc(SCc2ccc(Cl)cc2)s1,.,-,-,-,-,-
CCOc1ccc(NCC(=O)N/N=C/C=C/c2ccccc2)cc1,-,?,?,-,-,11µM
COc1cc(OC)cc(C(=O)Nc2ccc(Nc3ccccc3)cc2)c1,.,25µM,?,-,-,35µM
COc1ccc(Cl)cc1NS(=O)(=O)c1ccc2[nH]c3c(c2c1)CCCC3,-,-,?,.,-,?
O=C(Nc1ccc2c(c1)OCO2)c1c[nH]c(=O)n(-c2ccc(F)cc2)c1=O,-,35µM,?,-,-,56µM
CCN(CC)C(=O)c1sc(NC(=O)c2c(OC)cccc2OC)c(C#N)c1C,-,-,-,-,-,18µM
Cc1ccccc1OCC(=O)NNC(=O)c1cc(S(=O)(=O)N2CCOCC2)ccc1N1CCCC1,-,-,-,.,-,-
Cc1nn(-c2ccc(N3CCOCC3)nn2)c(C)c1CCC(=O)Nc1ccc(F)cc1F,-,-,-,.,-,-
Cc1cc2c(cc1C)CN(c1ccccc1)C2,.,-,?,-,-,7.1µM
CCOC(=O)c1sc(NC(=O)C2c3ccccc3Oc3ccccc32)c(C#N)c1C,-,-,-,.,-,2.2µM
CCOc1ccccc1NC(=O)Cn1cnc2sc(C)c(S(=O)(=O)N3CCC(C)CC3)c2c1=O,-,-,-,.,-,-
CCOC(=O)c1c(C)[nH]c(C)c1S(=O)(=O)N1CCC(C(=O)Nc2ccc(C)cn2)CC1,-,-,-,.,-,-
COc1ccc(/C=C/C(=O)NC(=S)NNC(=O)c2cccnc2)cc1,-,-,-,-,-,?
COc1ccc(C2C(C(=O)OCC3CCCO3)=C(C)NC3=C2C(=O)CC(c2ccco2)C3)cc1O (stereo unspecified),-,-,-,56.2µM,-,-
COC(=O)C1=C(C)N(CCCC(=O)O)C(=O)NC1c1ccc([N+](=O)[O-])cc1 (stereo unspecified),.,.,-,.,-,.
CC(=O)c1ccc(NC(=O)CN(C)S(=O)(=O)c2cc3c(cc2Cl)NC(=O)CO3)cc1,-,-,-,.,-,-
COc1cccc(CN2CCN(C(=O)c3ccco3)CC2)c1,-,28µM,28µM,?,?,20µM
Cc1ccc(OCC(=O)N/N=C/c2cccn2C)cc1,-,?,-,-,-,-
CCCOc1ccc(C2Nc3cccc4cccc(c34)N2)cc1,.,?,40µM,-,?,40µM
CC(=O)Nc1ccc(OCCOc2ccc(/C=C3\C(=N)N4N=C(C(C)C)SC4=NC3=O)cc2)cc1,.,-,-,-,-,-
O=C(OCC(=O)N1CCN(C(=O)c2ccco2)CC1)c1cc(-c2ccccc2)nc2ccccc12,-,?,?,-,-,?
C#CCOCCOCCOCCNc1nc(N2CCN(C(=O)[C@H](CCCCN)n3cc(CN)nn3)CC2)nc(N2CCN(C(=O)[C@H](CO)n3cc([C@@H](N)C(C)C)nn3)CC2)n1,-,.,-,.,-,.
CC1=C(c2ccc(C(C)C)cc2)S(=O)(=O)NC1=NCc1ccc(Cl)cc1,-,?,?,.,-,-
Cn1c(SSc2ccc(-c3cccnc3)n2C)ccc1-c1cccnc1,.,.,50µM,.,?,.
CC(C)c1ccc(OCC(O)CN2CCN(c3ccccc3)CC2)cc1 (stereo unspecified),-,56.2µM,-,-,-,?
